Records with an inconclusive call do not appear. Entries that show only a call come without a potency. Calls of active or inactive are those of the source. Calls come from the whole dose curve; as a rule, active = well fitted inhibition curve with a large enough effect; inconclusive = small, poorly fitted or top-dose-only effect; inactive = flat fitted curve, though single readings scatter. Where a SMILES comes first, the peptide text is derived from it. [ ]: non-standard residue; d: D form.

For the test, the target named is Calcium and integrin-binding protein 1 (Homo sapiens) (UniProt Q99828). Nature of the test: Primary qHTS for Identification of Calcium Integrin Binding Protein 1 (CIB1) Competitor (AID 1508620).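 Note: GST tagged CIB1 binding a fluorescein labelled alphaIIb integrin peptide tracer; top concentration of the series differs between compounds.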 Particulars: CIB1-GST / FITC-alphaIIb peptide fluorescence polarization; series mostly up to 57.7 µM. A digest of the protocol: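 CIB1-GST (1 uM final) and compound incubated 15 min at room temperature before adding FITC-alphaIIb peptide tracer (100 nM final). Competition for binding read by fluorescence polarization (ex 480, em 540) after another 15 min at room temperature.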
Sequence of Calcium and integrin-binding protein 1 (Homo sapiens) (Q99828 whole entry, looked up): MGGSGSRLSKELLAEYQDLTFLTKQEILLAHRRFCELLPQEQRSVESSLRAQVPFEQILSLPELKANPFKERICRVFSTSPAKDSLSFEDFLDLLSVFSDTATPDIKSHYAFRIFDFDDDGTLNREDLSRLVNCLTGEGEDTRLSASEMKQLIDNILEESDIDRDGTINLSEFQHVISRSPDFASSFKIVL
In general terms: In qHTS, concentration-response curves come from the screen itself.
For `CCC(CC)n1ccc2c(C(=O)NCc3c(C)cc(C)[nH]c3=O)cc(C#N)cc21`, the Potency result was “inactive”.
Under `COc1ccccc1-n1c(SCC(=O)Nc2nc3ccc(C)cc3s2)nc2c(c1=O)SCC2` stands “inactive”; under `O=C(/C=C/c1ccc(O)cc1)OC[C@H]1O[C@@H](OC(=O)/C=C/c2ccccc2)[C@H](O)[C@@H](O)[C@@H]1O`, “inactive”.
Turning to `CC(=O)N[C@H](Cc1ccc(O)cc1)C(=O)N[C@H](CCCN=C(N)N)C(=O)N[C@H](Cc1ccccc1)C(N)=O` (Ac-[dY]-[dR]-[dF]-NH2), the Potency entry is “inactive”.
Under `CC(C)CC(=O)OC[C@H]1O[C@@](COC(=O)CC(C)C)(O[C@H]2O[C@H](CO)[C@@H](O)[C@H](O)[C@H]2OC(=O)CC(C)C)[C@@H](OC(=O)CC(C)C)[C@@H]1O` stands “inactive”.
In the case of `CC[C@H]1OC(=O)C[C@@H](O)[C@H](C)[C@@H](O[C@@H]2O[C@H](C)[C@@H](O)[C@H](N(C)C)[C@H]2O)[C@@H](CCN2C[C@H](C)C[C@H](C)C2)C[C@@H](C)C(=O)/C=C/C(C)=C/[C@@H]1CO[C@@H]1O[C@H](C)[C@@H](O)[C@@H](OC)[C@H]1OC`, the Potency result was “inactive”.
Under `CC(=O)OC1C(O)C(C)=C(CCC(C)CC(=O)O)C2(C)CCCC(C)(C)C12` (stereo not drawn) stands “inactive”; under `CCNC(=O)[C@@H]1CCCN1C(=O)[C@H](CCCN=C(N)N)NC(=O)[C@H](CC(C)C)NC(=O)[C@@H](C)NC(=O)[C@H](Cc1ccc(O)cc1)NC(=O)[C@H](CO)NC(=O)[C@H](Cc1c[nH]c2ccccc12)NC(=O)[C@H](Cc1cnc[nH]1)NC(=O)[C@@H]1CCC(=O)N1`, “inactive”.
